Screens from PubChem BioAssay.
In the library only some 1.3% were active in any assay of this set; here they are far more common.
PfHsp40 yeast – restores yeast growth despite PfHsp40 toxicity; S. cerevisiae expressing PfHsp40, growth rescue, ATP luminescence; growth rescue, % at 12.5 µM; hit rate 0.68% among 340,000; in the data active means growth rescue above about 28%, passing the limit was not always enough; inconclusive means no clear call, values can overlap the other calls;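 further: yeast W303a lacking pdr1 and pdr3 grown in galactose medium; growth measured after three days at 30 °C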
RN4220 kill – S. aureus RN4220 growth inhibition; OD600, 16 h; inhibition, % (concentration not given with the values); hit rate 0.33% among 330,000; in the data active means inhibition above about 85%;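 further: plate controls were untreated cells for no effect and reference antibiotic for full effect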
MazEF act – MazEF (E. coli) toxin RNase activation; FAM/BHQ RNA-DNA oligo cleavage fluorescence, 5 h; hit rate 0.32% among 350,000; AID 504720; P0AE70; activation, % at 20 µM; in the data active means activation above about 50%
ugtP null kill – kills S. aureus RN4220 lacking UgtP; S. aureus RN4220 ugtP deletion, OD600 growth, 16 h; growth inhibition, % (no concentration beside the values); hit rate 0.54% among 330,000; AID 1259309; in the data active means growth inhibition above about 68%;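 further: plate controls were untreated wells for no effect and antibiotic for full effect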
Mtb hypoxia rep – reduces hypoxia-regulated biosensor signal in M. tuberculosis. fluorescence inhibition, % (test concentration not listed). M. tuberculosis hypoxia-regulated fluorescent reporter, fluorescence. AID 1159583. hit rate 0.1% among 300,000; in the data active means fluorescence inhibition mostly above about 23%, no sharp cut-off; inactive means mostly below about 17%
TcdB GH inh – TcdB glycohydrolase inhibition; TcdB glycohydrolase enzymatic assay, plate reader; inhibition, % at 9.99 µM; hit rate 0.24% among 350,000; AID 652162; in the data active means inhibition above about 10%
Target sequence (P18177 whole entry, looked up): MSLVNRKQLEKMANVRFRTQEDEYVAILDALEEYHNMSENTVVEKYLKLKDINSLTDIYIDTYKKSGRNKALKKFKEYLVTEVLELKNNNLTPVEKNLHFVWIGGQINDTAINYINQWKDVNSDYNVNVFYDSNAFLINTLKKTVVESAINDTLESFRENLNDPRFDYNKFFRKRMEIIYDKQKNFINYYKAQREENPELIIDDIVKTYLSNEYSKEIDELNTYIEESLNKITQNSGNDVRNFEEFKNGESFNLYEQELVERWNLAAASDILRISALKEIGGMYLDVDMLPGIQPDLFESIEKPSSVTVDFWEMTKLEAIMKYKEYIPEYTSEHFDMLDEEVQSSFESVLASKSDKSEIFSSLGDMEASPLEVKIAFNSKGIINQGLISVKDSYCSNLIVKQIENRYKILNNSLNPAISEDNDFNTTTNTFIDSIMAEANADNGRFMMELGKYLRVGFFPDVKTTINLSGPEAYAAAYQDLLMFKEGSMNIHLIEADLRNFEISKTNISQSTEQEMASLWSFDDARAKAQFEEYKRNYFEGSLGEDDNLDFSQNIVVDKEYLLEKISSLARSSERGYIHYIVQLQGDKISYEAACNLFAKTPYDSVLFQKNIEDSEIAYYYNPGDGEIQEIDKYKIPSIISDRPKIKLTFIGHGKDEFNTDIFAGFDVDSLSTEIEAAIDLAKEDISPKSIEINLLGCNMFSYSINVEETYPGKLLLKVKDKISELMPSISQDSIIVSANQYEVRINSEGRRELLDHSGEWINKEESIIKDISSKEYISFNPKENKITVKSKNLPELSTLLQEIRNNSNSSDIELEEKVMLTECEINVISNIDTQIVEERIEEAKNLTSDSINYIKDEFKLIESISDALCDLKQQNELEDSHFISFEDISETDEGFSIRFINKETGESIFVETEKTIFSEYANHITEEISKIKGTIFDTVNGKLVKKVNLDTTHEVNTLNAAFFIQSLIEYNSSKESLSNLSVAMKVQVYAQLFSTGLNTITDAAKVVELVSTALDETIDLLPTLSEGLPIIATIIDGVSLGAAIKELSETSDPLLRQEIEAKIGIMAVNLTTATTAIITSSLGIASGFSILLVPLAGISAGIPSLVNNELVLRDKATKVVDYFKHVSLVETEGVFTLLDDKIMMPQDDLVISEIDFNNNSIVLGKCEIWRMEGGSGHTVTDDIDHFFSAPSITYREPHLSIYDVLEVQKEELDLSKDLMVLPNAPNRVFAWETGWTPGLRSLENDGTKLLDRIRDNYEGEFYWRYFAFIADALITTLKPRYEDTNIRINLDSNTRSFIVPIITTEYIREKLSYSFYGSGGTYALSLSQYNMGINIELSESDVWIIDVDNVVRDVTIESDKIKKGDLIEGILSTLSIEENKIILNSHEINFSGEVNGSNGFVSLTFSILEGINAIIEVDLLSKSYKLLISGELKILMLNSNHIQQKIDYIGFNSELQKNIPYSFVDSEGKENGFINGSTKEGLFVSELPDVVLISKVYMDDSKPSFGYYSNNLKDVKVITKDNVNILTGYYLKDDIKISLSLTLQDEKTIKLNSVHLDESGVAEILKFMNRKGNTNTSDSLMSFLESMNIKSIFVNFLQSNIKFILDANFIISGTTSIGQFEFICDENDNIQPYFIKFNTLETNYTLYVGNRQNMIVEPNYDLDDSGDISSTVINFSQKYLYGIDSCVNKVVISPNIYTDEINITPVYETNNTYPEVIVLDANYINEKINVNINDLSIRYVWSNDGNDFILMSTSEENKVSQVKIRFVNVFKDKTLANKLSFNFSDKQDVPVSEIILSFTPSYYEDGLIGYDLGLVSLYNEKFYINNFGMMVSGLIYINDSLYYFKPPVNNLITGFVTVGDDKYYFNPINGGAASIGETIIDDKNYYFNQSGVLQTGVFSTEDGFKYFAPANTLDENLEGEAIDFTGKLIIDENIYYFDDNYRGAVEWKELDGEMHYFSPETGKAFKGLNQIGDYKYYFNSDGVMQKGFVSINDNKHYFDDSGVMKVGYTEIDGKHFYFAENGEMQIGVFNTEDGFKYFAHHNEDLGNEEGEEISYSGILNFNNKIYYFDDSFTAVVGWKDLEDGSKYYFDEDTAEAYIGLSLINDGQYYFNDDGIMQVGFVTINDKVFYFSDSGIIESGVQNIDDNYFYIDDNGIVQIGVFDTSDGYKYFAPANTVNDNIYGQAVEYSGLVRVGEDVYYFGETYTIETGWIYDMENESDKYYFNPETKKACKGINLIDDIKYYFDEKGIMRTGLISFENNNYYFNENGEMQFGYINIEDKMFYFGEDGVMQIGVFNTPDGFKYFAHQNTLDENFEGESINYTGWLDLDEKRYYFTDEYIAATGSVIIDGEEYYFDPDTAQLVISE
* hit, by the source's call; ? = inconclusive; . = not tested or not shown.

SMILES	PfHsp40 yeast	RN4220 kill	MazEF act	ugtP null kill	Mtb hypoxia rep	TcdB GH inh
O=C1C(=Cc2cccn2-c2ccccc2)C(=O)c2ccccc21	0.4	4.9	241.8*	2.0	3.1	.
CN1c2ccccc2C(O)=C(C(=O)Nc2ccccc2)S1(=O)=O	-0.1	.	-5.6	.	.	.
CC(C)Oc1cccc(C(=O)NC(=S)Nc2cccc(NC(=O)c3ccccc3Cl)c2)c1	0.3	11.2	5.8	-15.4	7.2	-2.8
CC(C)C[C@@H]1CN=C(N)N1C[C@@H]1CCCN1C[C@@H](C(C)C)N1C[C@@H](Cc2ccccc2)N(CCCC2CCCC2)C1=N	1.7	100.7*	21.6	100.7*	.	-0.5
C[C@@H]1CN([C@H](C)CO)C(=O)c2cc(NS(=O)(=O)c3cn(C)cn3)ccc2O[C@@H](C)CCCCO[C@H]1CN(C)Cc1ccccc1	.	.	.	.	.	1.6
O=C(O)/C=C/c1ccc([N+](=O)[O-])o1	0.0	2.7	33.4	27.5	-14.0	-0.6
CC(C)=CCCC1=CCC(C=NNC(N)=O)C(C)C1 (configuration not stated)	.	1.4	.	93.2*	-0.1	.
CCC(OC(=O)c1cc2sccc2n1C)C(=O)NCC1CCCO1 (configuration not stated)	-1.0	-1.9	8.3	0.5	2.9	.
C[C@H]1CN([C@@H](C)CO)C(=O)c2cc(C#CCN(C)C)cnc2O[C@H]1CN(C)C(=O)c1ccc2c(c1)OCO2	.	.	.	.	.	-0.5
CC(C)(C)OC(=O)CC1CC=CCC(CC(=O)NCCO)C(=O)NCCOC1=O (configuration not stated)	.	8.2	.	12.5	-2.6	.
O=C(NC1CCC1)[C@H]1[C@H](CO)[C@H]2Cn3c(ccc(C4=CCCC4)c3=O)[C@@H]1N2CC1CC1	.	.	.	.	.	1.7
COc1ccc(Cl)cc1NS(=O)(=O)c1ccc2c(c1)NC(=O)CCS2	1.5	12.3	8.7	1.5	-1.4	0.2
O=C(NN=Cc1ccc(OC(=O)c2ccccc2Cl)cc1)c1ccccn1	.	0.6	.	3.0	7.9	.
Cc1ccc(-c2nc(Nc3ccc(O)cc3)c3ccccc3n2)cc1	2.8	-2.2	21.9	13.1	17.7	0.3
Cc1ccc(S(=O)(=O)N(CC(=O)Nc2cccc(C(F)(F)F)c2)C(=O)N2CCN(C)CC2)cc1	2.0	2.8	6.9	4.5	-1.4	0.2
Cc1c(NC(=O)CSc2ccc(Cl)cc2)cccc1-c1nc2cc(Cl)ccc2o1	13.2	.	129.4*	.	.	0.5
CCC(C)Sc1cccc(-c2nc3cnccn3c2NC2CCCCC2)c1 (configuration not stated)	40.0*	-19.1	-37.2	1.9	2.7	-0.4
Cc1oc2ccc(OC(=O)N(C)C)cc2c1C(=O)OC(C)C	159.8*	7.6	1.5	11.4	11.6	.
CCCCC(=O)OCc1c(-c2cccc(OC)c2)ncc2ccccc12	2.4	7.0	-2.3	85.8*	14.2	-0.3
COc1cc(C2C(C#N)=C(N)OC3=C2C(=O)CCC3)c([N+](=O)[O-])cc1OC (configuration not stated)	0.6	6.8	110.3*	0.6	3.1	.
Oc1c(Cl)cc(Cl)cc1/C=C/c1ccc2cccc(O)c2n1	10.2	91.2*	-8.7	85.9	-1.4	0.6
C[N+]1(CCCCSc2ccc(O)cc2)CCCCC1	0.3	2.6	-5.4	6.0	4.3	21.8*
CC[n+]1c(/C=C2\Sc3ccccc3N2C)ccc2cccc(C)c21	-0.5	100.4*	105.8*	100.7*	.	3.8
COc1ccc(O)c(C(=O)CC(=O)c2ccc(F)cc2)c1	230.5*	.	3.0	.	.	.
COc1ccc(C(=O)CC(=O)C(=O)Nc2ccccc2)cc1	57.2*	-1.0	-0.2	-6.3	-3.3	1.0
SMILES	PfHsp40 yeast	RN4220 kill	MazEF act	ugtP null kill	Mtb hypoxia rep	TcdB GH inh
CC(=NNC(=S)N1CCN(C2CCCCCC2)CC1)c1ccccn1	81.2*	.	4.1	.	.	-2.0
CCN(CCO)C1CC(=O)N(c2ccccc2C)C1=O (configuration not stated)	75.0*	5.8	5.8	2.4	4.2	.
C[C@@H]1CN([C@H](C)CO)C(=O)Cc2cc(NC(=O)Cc3cn(C)c4ccccc34)ccc2O[C@@H]1CN(C)S(=O)(=O)c1cn(C)cn1	.	.	.	.	.	-1.7
CC(=O)c1cc2c(C)c(C(=O)c3ccccc3)oc2cc1O	7.3	6.6	88.6*	39.0	1.3	.
CCCCn1c(N)c(N(CCOC)C(=O)c2oc3ccc(Br)cc3c2C)c(=O)[nH]c1=O	-0.4	5.9	-4.4	10.7	25.8*	0.9
COc1cccc(-c2cc(C(=O)N3CCc4ccccc4C3)[nH]n2)c1	-0.3	.	93.4*	.	.	1.5
CCc1ccc(Nc2n[n+](-c3ccccc3)c(-c3c(Cl)cccc3Cl)s2)cc1	-0.8	100.0*	2.5	100.1*	.	1.1
Cc1ccc(OC/C(O)=C(\C#N)c2nc3ccccc3s2)cc1	0.0	77.5	-1.6	84.0*	14.5	-6.1
COc1ccccc1C=NNc1nccnc1Cl	.	2.7	.	-8.3	5.5	.
O=C(CN1CCN(S(=O)(=O)c2ccccc2)CC1)NC(=O)NCc1ccccc1	-0.1	-0.4	28.1	3.9	.	.
O=C(NN=C1CCc2ccccc21)c1ccccc1Cl	.	-0.4	.	2.6	-3.7	.
O=C(NCC(c1cccnc1)N1CCN(c2ccc(F)cc2)CC1)C1CCCCC1 (configuration not stated)	69.8*	-0.3	6.2	10.5	3.8	.
S=c1[nH]c2ccccc2n1Cc1ccccc1	0.4	5.8	8.9	7.7	-3.3	0.7
C/C=C/c1ccc([C@H]2[C@@H](CO)N(CC3CC3)[C@@H]2CN(C(C)=O)C(C)C)cc1	.	.	.	.	.	0.0
O=C1OC(c2ccccc2)(c2ccc3cc(O)ccc3c2)c2ccccc21 (configuration not stated)	4.9	-17.7	-7.3	92.9*	10.0	0.7
O=C(C1CCCC1)N1CC2(C1)[C@@H](c1ccccc1)[C@H](CO)N2C(=O)c1cccnc1	.	.	.	.	.	-0.7
CC(C)(C)S(=O)N1Cc2cc(C(=O)N[C@@H]3CCN(Cc4ccccc4)C3)nc(-c3cccc(C#CCC4CCCC4)c3)c2[C@H]1CCO (some centres not stated)	.	.	.	.	.	-2.0
C#CCOCCOCCOCCNc1nc(N2CCN(C(=O)[C@H]([C@@H](C)CC)n3cc([C@@H](N)Cc4ccc(O)cc4)nn3)CC2)nc(N2CCN(C(=O)[C@H]([C@@H](C)CC)n3cc([C@@H](N)Cc4ccc(O)cc4)nn3)CC2)n1	0.3	.	51.2*	.	.	1.7
CC(CCC(=O)O)C1CCC2C3C(O)CC4CC(O)CC[C@]4(C)C3CC(O)[C@]12C (some centres not stated)	.	2.8	.	1.7	2.9	.
CCCCN1C(=N)N(C(CCC)CN2CCCC2CN2C(N)=NCC2Cc2ccccc2)CC1Cc1ccccc1 (configuration not stated)	.	81.5	.	97.6*	.	.
O=C(O)c1ccc(NN=Cc2cccc3cccnc23)cc1	.	60.0	.	73.4	7.4	.
CNC(=O)c1nnsc1S(=O)(=O)c1ccc(Cl)cc1	209.1*	7.1	11.4	11.7	17.7	1.3
CCOC(=O)c1cnn(-c2nc(SC)nc3sc4c(c23)CCCC4)c1N	13.2	99.8*	-4.3	100.2*	21.5	.
COC(=O)c1cccc(-n2sc3ccccc3c2=O)c1	119.4*	.	-8.7	.	.	-2.4
CNC(=O)C1Cc2c(-c3ccccc3Oc3ccccc3)ccnc2O1 (configuration not stated)	.	.	.	.	.	13.1*
CC12CCC(CC1=NOC(=O)c1cccc([N+](=O)[O-])c1)C2(C)C (configuration not stated)	.	5.5	.	-0.2	9.7	.
Cc1ccc(S(=O)(=O)Nc2cccc3c2O[C@H](CN(C)S(C)(=O)=O)[C@H](C)CN([C@H](C)CO)C3=O)cc1	.	.	.	.	.	-2.6
CC(C)NC(=O)N[C@H]1CC[C@@H](CC(=O)NCCN2CCCC2)O[C@H]1CO	.	.	.	.	.	0.3
